According to PubChem BioAssay (EPA / NIEHS):
Calls of active or inactive are those of the source. How the source made its calls: active means hit-call score of the fitted dose curve at least 0.9, where 1 is the maximum; inactive means score below 0.9.

Legend:
Details in all cases: mRNA level, 48 h; actives raise or lower the signal
[1] = read-out: Apolipoprotein A-V (APOA5) gene, APOA5 (gene 116519); test: LTEA_HepaRG_APOA5: Life Technologies and Expression Analysis (LTEA) Assay for Apolipoprotein A-V (APOA5) gene using HepaRG (AID 2283474)
Method in brief: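 Readout is APOA5 transcript level by qRT-PCR on Fluidigm dynamic arrays, normalized to three housekeeping genes. HepaRG cultures received chemicals for 48 h at up to 100 uM (half-log steps, 0.5% DMSO), with gain or loss scored relative to DMSO.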

[2] = read-out: Apoptosis regulator Bcl-2 (Homo sapiens) (UniProt P10415); test: LTEA_HepaRG_BCL2: Life Technologies and Expression Analysis (LTEA) Assay for Bcl-2 gene using HepaRG (AID 2283475)
Method in brief: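 Differentiated HepaRG cells in serum-free induction medium were exposed for 48 h to eight half-log concentrations up to 100 uM in 0.5% DMSO, in duplicate. BCL2 mRNA was quantified by TaqMan qRT-PCR normalised to ACTB, GAPDH and POLR2A, with bidirectional fitting versus DMSO.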

[3] = read-out: Bcl-2 (BID) gene, BID (gene 637); test: LTEA_HepaRG_BID: Life Technologies and Expression Analysis (LTEA) Assay for Bcl-2 (BID) gene using HepaRG (AID 2283476)
Method in brief: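 Differentiated HepaRG cells in serum-free induction medium were exposed in duplicate for 48 h to eight half-log concentrations up to 100 uM in 0.5% DMSO. BID mRNA was quantified by qRT-PCR, normalized to ACTB, GAPDH and POLR2A.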

[4] = read-out: Caspase-3 (Homo sapiens) (UniProt P42574); test: LTEA_HepaRG_CASP3: Life Technologies and Expression Analysis (LTEA) Assay for cysteine-aspartic acid protease (CASP3) using HepaRG (AID 2283477)
Method in brief: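 Read-out is CASP3 mRNA level by TaqMan qRT-PCR in human HepaRG cells after 48 h chemical exposure. Eight half-log concentrations topping at 100 uM were tested in 0.5% DMSO; gain or loss was fitted relative to DMSO.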

[5] = read-out: Cytochrome P450 (CYP24A1), CYP24A1 (gene 1591); test: LTEA_HepaRG_CYP24A1: Life Technologies and Expression Analysis (LTEA) Assay for Cytochrome P450 (CYP24A1) using HepaRG (AID 2283478)
Method in brief: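 HepaRG, 48 h chemical exposure, 8-pt half-log CRC from 100 uM, 0.5% DMSO vehicle, duplicates. Endpoint: CYP24A1 mRNA by Fluidigm TaqMan qRT-PCR, normalized ACTB/GAPDH/POLR2A; gain/loss fit vs DMSO.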

[6] = read-out: Cytochrome P450 (CYP1A2), CYP1A2 (gene 1544); test: LTEA_HepaRG_CYP1A2: Life Technologies and Expression Analysis (LTEA) Assay for Cytochrome P450 (CYP1A2) using HepaRG (AID 2283479)
Method in brief: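 CYP1A2 transcript induction or loss, quantified by Fluidigm qRT-PCR against three housekeeping genes, was fitted bidirectionally against 0.5% DMSO controls. Human HepaRG cells received eight half-log concentrations from 100 uM over 48 h.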

[7] = read-out: cysteine-aspartic acid protease (CASP8), CASP8 (gene 841); test: LTEA_HepaRG_CASP8: Life Technologies and Expression Analysis (LTEA) Assay for cysteine-aspartic acid protease (CASP8) using HepaRG (AID 2283480)
Method in brief: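 Differentiated HepaRG cells in serum-free induction medium, 48 h exposure, eight-point half-log series from 100 uM in 0.5% DMSO, duplicates. CASP8 mRNA by qRT-PCR, normalized to ACTB, GAPDH, POLR2A; bidirectional fit versus DMSO.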

[8] = read-out: Cytochrome P450 (CYP2B6), CYP2B6 (gene 1555); test: LTEA_HepaRG_CYP2B6: Life Technologies and Expression Analysis (LTEA) Assay for Cytochrome P450 (CYP2B6) using HepaRG (AID 2283481)
Method in brief: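 HepaRG cells plated 48 h, switched to serum-free induction medium, then dosed 48 h (8 points, half-log from 100 uM, 0.5% DMSO). RNA isolated; CYP2B6 expression measured by qRT-PCR; gain or loss fitted relative to DMSO.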

[9] = read-out: Cytochrome P450 2C19 (Homo sapiens) (UniProt P33261); test: LTEA_HepaRG_CYP2C19: Life Technologies and Expression Analysis (LTEA) Assay for CYP2C19 using HepaRG (AID 2283482)
Method in brief: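 Transcript levels of CYP2C19 were quantified by qRT-PCR after HepaRG cells were treated for 48 hours with test chemicals up to 100 uM (eight half-log concentrations, 0.5% DMSO vehicle). Gain or loss of signal was fitted relative to DMSO.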

[10] = read-out: CYP2C8 (gene 1558); test: LTEA_HepaRG_CYP2C8: Life Technologies and Expression Analysis (LTEA) Assay for CYP2C8 using HepaRG (AID 2283483)
Method in brief: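 Differentiated HepaRG cells in serum-free induction medium exposed 48 h in duplicate to 8 half-log concentrations from 100 uM in 0.5% DMSO. CYP2C8 mRNA by qRT-PCR normalized to ACTB, GAPDH, POLR2A; bidirectional fit versus DMSO.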

[11] = read-out: CYP2C9 (gene 1559); test: LTEA_HepaRG_CYP2C9: Life Technologies and Expression Analysis (LTEA) Assay for CYP2C9 using HepaRG (AID 2283484)
Method in brief: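 Differentiated human HepaRG cells in serum-free induction medium were exposed 48 h to chemicals in 8-point half-log series from 100 uM (0.5% DMSO), in duplicate. CYP2C9 mRNA was measured by qRT-PCR, normalized to ACTB/GAPDH/POLR2A, with bidirectional fitting versus DMSO.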

[12] = read-out: CYP2E1 (gene 1571); test: LTEA_HepaRG_CYP2E1: Life Technologies and Expression Analysis (LTEA) Assay for CYP2E1 using HepaRG (AID 2283485)
Method in brief: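 HepaRG cells in serum-free induction medium exposed 48 h to test chemicals, 8 half-log concentrations up to 100 uM in 0.5% DMSO, duplicate. CYP2E1 mRNA by qRT-PCR, normalized to ACTB, GAPDH, POLR2A; bidirectional fit versus DMSO.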

[13] = read-out: CYP4A11 (gene 1579); test: LTEA_HepaRG_CYP4A11: Life Technologies and Expression Analysis (LTEA) Assay for CYP4A11 using HepaRG (AID 2283486)
Method in brief: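 HepaRG, 48 h chem exposure, 8 conc (100 uM top, half-log), 0.5% DMSO vehicle; qRT-PCR readout, housekeeping-gene normalized; bidirectional curve fit vs DMSO baseline.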

[14] = read-out: Cytochrome P450 3A4 (Homo sapiens) (UniProt P08684); test: LTEA_HepaRG_CYP3A4: Life Technologies and Expression Analysis (LTEA) Assay for CYP3A4 using HepaRG (AID 2283487)
Method in brief: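 Differentiated HepaRG cells, plated 48 h, then dosed 48 h in serum-free induction medium with 0.5% DMSO, 8 half-log concentrations up to 100 uM, duplicate. CYP3A4 mRNA by qRT-PCR, normalized to ACTB/GAPDH/POLR2A; bidirectional fit versus DMSO.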

[15] = read-out: DNA damage-inducible transcript 3 (DDIT3), DDIT3 (gene 1649); test: LTEA_HepaRG_DDIT3: Life Technologies and Expression Analysis (LTEA) Assay for DNA damage-inducible transcript 3 (DDIT3) using HepaRG (AID 2283488)
Method in brief: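 Differentiated human HepaRG cells in serum-free induction medium were exposed in duplicate for 48 h to 8 concentrations (top 100 uM, half-log steps, 0.5% DMSO). DDIT3 mRNA measured by TaqMan qRT-PCR, normalized to ACTB/GAPDH/POLR2A; bidirectional fit versus DMSO.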

[16] = read-out: Early growth response protein 1 (EGR1) transcription factor, EGR1 (gene 1958); test: LTEA_HepaRG_EGR1: Life Technologies and Expression Analysis (LTEA) Assay for Early growth response protein 1 (EGR1) transcription factor using HepaRG (AID 2283490)
Method in brief: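 Differentiated HepaRG cells in serum-free induction medium exposed 48 hours, duplicate, to 8 half-log concentrations up to 100 uM in 0.5% DMSO. EGR1 mRNA measured by TaqMan qRT-PCR, normalized to ACTB, GAPDH, POLR2A; bidirectional fit versus DMSO.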

[17] = read-out: Ezrin (EZR), EZR (gene 7430); test: LTEA_HepaRG_EZR: Life Technologies and Expression Analysis (LTEA) Assay for Ezrin (EZR) using HepaRG (AID 2283491)
Method in brief: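 EZR transcript levels came from Fluidigm qRT-PCR and were normalized to three housekeeping genes after 48 h chemical exposure of HepaRG cells. Dosing used an 8-point half-log series with a 100 uM top concentration in 0.5% DMSO, tested in duplicate; both directions were fitted versus vehicle.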

[18] = read-out: Cytochrome P450 3A7 (Homo sapiens) (UniProt P24462); test: LTEA_HepaRG_CYP3A7: Life Technologies and Expression Analysis (LTEA) Assay for CYP3A7 using HepaRG (AID 2283492)
Method in brief: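 Human HepaRG liver cells, 48 h post-plating, switched to serum-free induction medium and exposed in duplicate for 48 h. Dosing: 100 uM top, half-log dilutions, 8 points, 0.5% DMSO vehicle. Read-out: CYP3A7 mRNA, gain or loss fitted against DMSO baseline.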

Measured: AC50

Caspase-3 (Homo sapiens), sequence (P42574 whole entry, looked up): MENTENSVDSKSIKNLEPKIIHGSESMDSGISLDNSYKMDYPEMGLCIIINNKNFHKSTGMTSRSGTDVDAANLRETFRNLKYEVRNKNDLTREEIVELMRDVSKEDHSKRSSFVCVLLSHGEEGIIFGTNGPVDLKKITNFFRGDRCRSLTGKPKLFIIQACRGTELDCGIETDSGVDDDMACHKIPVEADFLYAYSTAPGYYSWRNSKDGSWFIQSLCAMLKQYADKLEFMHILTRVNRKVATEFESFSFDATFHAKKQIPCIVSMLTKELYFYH
Cytochrome P450 3A4 (Homo sapiens), sequence (P08684 whole entry, looked up): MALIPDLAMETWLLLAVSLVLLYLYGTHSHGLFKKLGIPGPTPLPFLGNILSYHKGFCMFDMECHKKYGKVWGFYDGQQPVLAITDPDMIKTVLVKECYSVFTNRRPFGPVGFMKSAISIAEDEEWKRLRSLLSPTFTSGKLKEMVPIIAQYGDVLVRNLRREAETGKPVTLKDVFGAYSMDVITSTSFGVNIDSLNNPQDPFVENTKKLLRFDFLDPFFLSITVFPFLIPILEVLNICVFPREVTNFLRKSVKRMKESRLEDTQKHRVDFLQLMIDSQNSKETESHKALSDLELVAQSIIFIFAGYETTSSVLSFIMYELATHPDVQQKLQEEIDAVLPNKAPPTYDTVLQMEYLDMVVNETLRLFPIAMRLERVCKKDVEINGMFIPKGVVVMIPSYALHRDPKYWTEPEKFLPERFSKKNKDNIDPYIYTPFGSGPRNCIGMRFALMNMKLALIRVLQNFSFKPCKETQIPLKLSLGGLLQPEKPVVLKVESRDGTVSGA
Cytochrome P450 3A7 (Homo sapiens), sequence (P24462 whole entry, looked up): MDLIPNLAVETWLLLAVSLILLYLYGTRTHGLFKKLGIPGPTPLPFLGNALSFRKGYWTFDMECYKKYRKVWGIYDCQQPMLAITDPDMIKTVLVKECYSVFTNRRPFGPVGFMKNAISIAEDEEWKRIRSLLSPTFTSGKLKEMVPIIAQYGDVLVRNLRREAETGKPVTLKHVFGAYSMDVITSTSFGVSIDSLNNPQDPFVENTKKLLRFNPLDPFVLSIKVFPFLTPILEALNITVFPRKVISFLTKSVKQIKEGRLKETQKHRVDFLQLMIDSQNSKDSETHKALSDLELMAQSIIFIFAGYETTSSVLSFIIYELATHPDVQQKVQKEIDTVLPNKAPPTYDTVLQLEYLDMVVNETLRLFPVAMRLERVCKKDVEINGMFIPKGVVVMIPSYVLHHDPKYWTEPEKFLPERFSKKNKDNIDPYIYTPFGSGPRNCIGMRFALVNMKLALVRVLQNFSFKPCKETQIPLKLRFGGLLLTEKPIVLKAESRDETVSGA
Apoptosis regulator Bcl-2 (Homo sapiens), sequence (P10415 whole entry, looked up): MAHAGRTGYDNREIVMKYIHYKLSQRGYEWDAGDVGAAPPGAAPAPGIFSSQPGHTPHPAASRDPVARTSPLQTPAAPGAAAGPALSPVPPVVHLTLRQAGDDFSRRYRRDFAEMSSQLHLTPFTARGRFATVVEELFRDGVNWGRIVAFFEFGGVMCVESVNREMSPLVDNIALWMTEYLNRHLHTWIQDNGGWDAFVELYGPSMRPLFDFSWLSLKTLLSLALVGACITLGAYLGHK
Cytochrome P450 2C19 (Homo sapiens), sequence (P33261 whole entry, looked up): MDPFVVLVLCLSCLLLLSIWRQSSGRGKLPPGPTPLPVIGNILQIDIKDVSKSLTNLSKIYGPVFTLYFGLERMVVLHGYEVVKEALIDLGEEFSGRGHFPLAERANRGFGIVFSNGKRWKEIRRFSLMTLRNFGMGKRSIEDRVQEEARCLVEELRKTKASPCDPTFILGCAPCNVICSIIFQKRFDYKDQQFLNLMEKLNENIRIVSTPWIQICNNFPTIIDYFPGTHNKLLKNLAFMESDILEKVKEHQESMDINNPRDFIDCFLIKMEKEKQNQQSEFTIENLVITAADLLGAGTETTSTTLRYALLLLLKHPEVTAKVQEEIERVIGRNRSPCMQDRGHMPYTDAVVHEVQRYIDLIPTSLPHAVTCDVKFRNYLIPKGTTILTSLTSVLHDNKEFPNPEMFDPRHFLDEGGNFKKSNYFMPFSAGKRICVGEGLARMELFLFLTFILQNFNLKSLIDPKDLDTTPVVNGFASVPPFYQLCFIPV

c1cc[n+]2c(c1)-c1cccc[n+]1CC2
active: [6] 12.4 µM
inactive: all other assays above
